How the values were obtained:
Assay in all cases: DAPPL (digital affinity profiling via proximity ligation, sequencing); 10 mM Tris-HCl pH 7.5, 50 mM NaCl, 1 mM DTT, 4% glycerol, room temperature, 30 min; GST-TFs on glutathione beads, 16-mer random dsDNA library, 0.1% formaldehyde crosslink after washing; high values mean tight binding
[1] = target: T1, FEV (Homo sapiens, UniProt Q99581 1-238); conditions: protein: recombinant; tags: N-terminal GST; dsDNA, one strand shown
T1 sequence: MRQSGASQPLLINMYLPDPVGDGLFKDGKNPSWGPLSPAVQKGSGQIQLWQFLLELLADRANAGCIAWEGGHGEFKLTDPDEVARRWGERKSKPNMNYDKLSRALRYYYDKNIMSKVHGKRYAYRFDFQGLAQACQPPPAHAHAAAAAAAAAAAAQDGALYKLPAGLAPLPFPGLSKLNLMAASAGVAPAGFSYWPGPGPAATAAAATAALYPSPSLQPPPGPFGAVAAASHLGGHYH
In short: (§1)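 In yeast, human transcription factors were expressed with a GST fusion, then pulled down on glutathione beads and given DNA barcodes. Pooled with a tag-only sample, they were exposed to 200 nmole of a 16-mer random double-stranded DNA library (Tris/NaCl/DTT/glycerol buffer, room temperature, 30 min), washed, crosslinked with 0.1% formaldehyde, proximity-ligated using BsaI/T4 ligase for 1 h at 37 °C, PCR-amplified and read on an Illumina NextSeq500. Each hexamer's frequency of reads for a factor, divided by the matching frequency for the tag-only sample, gives the binding signal.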

[2] = target: ETV5 (Homo sapiens, UniProt P41161 1-510); conditions: protein: recombinant; tags: N-terminal GST; dsDNA, one strand shown
In short: as §1

[3] = target: HSF1 (Homo sapiens, UniProt Q00613 1-529); conditions: protein: recombinant; tags: N-terminal GST; chain copies: 3; dsDNA, one strand shown
In short: as §1

[4] = target: T2, SPIC (Homo sapiens, UniProt Q8N5J4 1-248); conditions: protein: recombinant; tags: N-terminal GST; dsDNA, one strand shown
T2 sequence: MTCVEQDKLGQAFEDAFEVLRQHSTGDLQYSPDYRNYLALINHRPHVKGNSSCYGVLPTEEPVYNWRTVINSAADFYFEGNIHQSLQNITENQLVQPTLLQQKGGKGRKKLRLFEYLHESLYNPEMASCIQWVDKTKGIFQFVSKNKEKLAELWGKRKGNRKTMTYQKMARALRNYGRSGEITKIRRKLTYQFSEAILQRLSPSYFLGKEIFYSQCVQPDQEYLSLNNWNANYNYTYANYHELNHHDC
In short: as §1

[5] = target: ELF4 (Homo sapiens, UniProt Q99607 1-663); conditions: protein: recombinant; tags: N-terminal GST; dsDNA, one strand shown
In short: as §1

[6] = target: T3, ELK4 (Homo sapiens, UniProt P28324-2 1-405); conditions: protein: recombinant; tags: N-terminal GST; dsDNA, one strand shown
T3 sequence: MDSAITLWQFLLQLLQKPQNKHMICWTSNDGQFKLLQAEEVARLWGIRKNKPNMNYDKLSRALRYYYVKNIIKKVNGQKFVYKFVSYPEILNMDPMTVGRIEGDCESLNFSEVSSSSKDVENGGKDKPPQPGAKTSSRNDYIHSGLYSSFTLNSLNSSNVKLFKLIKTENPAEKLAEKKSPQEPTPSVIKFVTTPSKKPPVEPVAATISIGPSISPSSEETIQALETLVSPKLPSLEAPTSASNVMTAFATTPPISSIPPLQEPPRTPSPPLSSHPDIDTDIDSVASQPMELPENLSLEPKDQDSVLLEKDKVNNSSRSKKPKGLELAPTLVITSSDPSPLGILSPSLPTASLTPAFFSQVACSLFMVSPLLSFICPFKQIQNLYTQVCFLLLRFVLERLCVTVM
In short: as §1

[7] = target: T4, ETV2 (Homo sapiens, UniProt O00321 1-342); conditions: protein: recombinant; tags: N-terminal GST; dsDNA, one strand shown
T4 sequence: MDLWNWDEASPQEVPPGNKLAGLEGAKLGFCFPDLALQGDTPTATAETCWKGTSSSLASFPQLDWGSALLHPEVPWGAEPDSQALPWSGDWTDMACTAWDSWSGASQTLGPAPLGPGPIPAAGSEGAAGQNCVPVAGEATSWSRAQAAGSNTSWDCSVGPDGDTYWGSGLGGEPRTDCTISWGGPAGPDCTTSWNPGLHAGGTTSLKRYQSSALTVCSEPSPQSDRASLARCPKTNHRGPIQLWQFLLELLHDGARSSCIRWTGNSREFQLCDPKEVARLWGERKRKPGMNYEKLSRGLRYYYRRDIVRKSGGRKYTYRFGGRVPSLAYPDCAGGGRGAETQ
In short: as §1

[8] = target: T5, ELF3 (Homo sapiens, UniProt P78545 1-371); conditions: protein: recombinant; tags: N-terminal GST; dsDNA, one strand shown
T5 sequence: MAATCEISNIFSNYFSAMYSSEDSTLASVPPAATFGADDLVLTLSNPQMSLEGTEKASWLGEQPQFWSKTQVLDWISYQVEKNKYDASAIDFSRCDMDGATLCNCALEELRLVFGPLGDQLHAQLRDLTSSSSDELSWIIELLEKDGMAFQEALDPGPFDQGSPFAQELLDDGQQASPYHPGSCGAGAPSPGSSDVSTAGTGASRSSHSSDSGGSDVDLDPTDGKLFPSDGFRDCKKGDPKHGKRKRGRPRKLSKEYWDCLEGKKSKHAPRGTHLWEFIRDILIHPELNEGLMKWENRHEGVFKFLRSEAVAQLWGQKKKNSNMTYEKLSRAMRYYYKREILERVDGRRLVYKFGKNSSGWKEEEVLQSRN
In short: as §1

[9] = target: CRX (Homo sapiens, UniProt O43186 1-299); conditions: protein: recombinant; tags: N-terminal GST; dsDNA, one strand shown
In short: as §1

Sequence of ETV5 (P41161 whole entry): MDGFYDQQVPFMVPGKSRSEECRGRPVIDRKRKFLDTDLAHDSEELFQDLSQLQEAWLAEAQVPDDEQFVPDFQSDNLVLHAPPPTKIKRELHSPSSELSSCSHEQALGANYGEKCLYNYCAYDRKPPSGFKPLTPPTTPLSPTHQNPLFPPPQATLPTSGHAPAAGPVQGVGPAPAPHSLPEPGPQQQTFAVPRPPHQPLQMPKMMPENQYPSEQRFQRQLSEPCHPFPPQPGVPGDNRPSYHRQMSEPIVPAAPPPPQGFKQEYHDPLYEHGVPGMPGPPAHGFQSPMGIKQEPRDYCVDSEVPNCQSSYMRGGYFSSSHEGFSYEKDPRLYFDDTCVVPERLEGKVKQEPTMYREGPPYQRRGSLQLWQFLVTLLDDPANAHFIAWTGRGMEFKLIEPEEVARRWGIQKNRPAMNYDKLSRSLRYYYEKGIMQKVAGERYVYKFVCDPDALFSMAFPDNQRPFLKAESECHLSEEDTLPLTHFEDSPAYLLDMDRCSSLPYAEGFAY
Sequence of CRX (O43186 whole entry): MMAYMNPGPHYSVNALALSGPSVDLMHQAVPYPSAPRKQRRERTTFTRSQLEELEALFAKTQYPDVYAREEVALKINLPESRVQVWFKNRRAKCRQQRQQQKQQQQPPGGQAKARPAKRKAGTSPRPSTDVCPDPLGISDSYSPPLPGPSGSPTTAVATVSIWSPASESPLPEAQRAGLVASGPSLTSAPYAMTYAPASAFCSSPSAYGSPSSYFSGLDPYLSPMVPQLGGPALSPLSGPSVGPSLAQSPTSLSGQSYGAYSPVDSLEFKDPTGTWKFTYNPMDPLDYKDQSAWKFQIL
Sequence of ELF4 (Q99607 whole entry): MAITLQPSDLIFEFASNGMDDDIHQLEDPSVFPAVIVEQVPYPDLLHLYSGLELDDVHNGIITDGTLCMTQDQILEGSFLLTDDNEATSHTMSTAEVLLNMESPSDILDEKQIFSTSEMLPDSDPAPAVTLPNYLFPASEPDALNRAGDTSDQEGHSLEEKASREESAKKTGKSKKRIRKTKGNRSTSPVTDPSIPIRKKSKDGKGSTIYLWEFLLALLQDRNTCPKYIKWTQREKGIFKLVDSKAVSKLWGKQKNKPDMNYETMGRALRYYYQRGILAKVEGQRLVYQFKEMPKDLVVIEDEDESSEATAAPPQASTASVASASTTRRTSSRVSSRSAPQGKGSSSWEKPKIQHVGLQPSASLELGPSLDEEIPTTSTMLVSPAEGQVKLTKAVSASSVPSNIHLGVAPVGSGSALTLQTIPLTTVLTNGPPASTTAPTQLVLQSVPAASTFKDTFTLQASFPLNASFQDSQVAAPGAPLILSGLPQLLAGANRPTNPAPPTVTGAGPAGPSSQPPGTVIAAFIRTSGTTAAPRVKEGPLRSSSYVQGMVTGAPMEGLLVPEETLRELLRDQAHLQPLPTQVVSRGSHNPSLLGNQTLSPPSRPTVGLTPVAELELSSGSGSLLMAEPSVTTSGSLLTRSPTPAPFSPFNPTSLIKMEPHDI
Sequence of HSF1 (Q00613 whole entry): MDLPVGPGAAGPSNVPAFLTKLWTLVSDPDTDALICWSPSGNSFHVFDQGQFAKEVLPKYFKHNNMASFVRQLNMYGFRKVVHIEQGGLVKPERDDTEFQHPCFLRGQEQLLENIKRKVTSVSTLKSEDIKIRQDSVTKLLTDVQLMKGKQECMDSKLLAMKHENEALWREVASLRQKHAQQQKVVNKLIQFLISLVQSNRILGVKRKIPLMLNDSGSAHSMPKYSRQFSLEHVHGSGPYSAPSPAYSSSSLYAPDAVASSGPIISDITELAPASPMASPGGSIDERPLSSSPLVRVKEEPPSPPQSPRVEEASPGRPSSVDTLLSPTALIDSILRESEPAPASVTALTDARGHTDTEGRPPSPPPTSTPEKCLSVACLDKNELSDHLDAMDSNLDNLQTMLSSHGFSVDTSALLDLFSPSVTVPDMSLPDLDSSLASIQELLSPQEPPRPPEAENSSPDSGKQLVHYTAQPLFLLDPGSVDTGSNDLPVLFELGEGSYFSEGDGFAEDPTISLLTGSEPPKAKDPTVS

AGCTCT
binding signal [1]: 1.19 fold enrichment (6-mer frequency, TF over GST control) | binding signal [2]: 1.15 fold enrichment (6-mer frequency, TF over GST control) | binding signal [3]: 1.25 fold enrichment (6-mer frequency, TF over GST control) | binding signal [4]: 1.24 fold enrichment (6-mer frequency, TF over GST control) | binding signal [5]: 1.21 fold enrichment (6-mer frequency, TF over GST control) | binding signal [6]: 1.22 fold enrichment (6-mer frequency, TF over GST control) | binding signal [7]: 1.14 fold enrichment (6-mer frequency, TF over GST control) | binding signal [8]: 1.21 fold enrichment (6-mer frequency, TF over GST control) | binding signal [9]: 1.41 fold enrichment (6-mer frequency, TF over GST control)
